# A selection: hits, their analogues and other compounds. The true share with any hit is near 0.55%.
# S-ASM inh – blocks human secretory acid sphingomyelinase. placental ASM, HMU-PC fluorogenic substrate, 60 min. P17405. Potency, µM (highest dose often 57.5 µM), without a hit: at the top dose activity change, negative = inhibition, hits mostly inhibitors. 340,000 tested, 0.006% active
#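 Fluorogenic HMU-PC substrate (9 uM final) is turned over by placental ASM in 60 min at 37 C after a 10 min compound preincubation. Reaction ended by alkaline stop (pH 10), with fluorescence read at 386/447 nm.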
# KAT2A inh – GCN5L2 (KAT2A) acetyltransferase inhibition; Q92830; GCN5L2 HAT assay, ThioGlo1 CoA-SH fluorescence; 390,000 tested, 0.21% active; Potency, µM (series often up to 58.9 µM), for the others: top-dose activity change, negative = inhibition, actives largely listed as inhibitors; AID 504327; also: % is scaled to controls: 0 for no effect and ±100 for the full control effect
#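 Fluorescence readout, Ex340nm/Em540nm: ThioGlo1 (50uM final) reacts with free CoA thiol released as 20nM GCN5L2 acetylates H3(1-25) peptide (75uM) using acetyl-CoA (70uM). Compound and enzyme sat 15 min beforehand; 20 min room-temperature reaction.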
# p53 reactivation – mutant p53 re-activation in reporter cells | H1299 p53-A138V BP100-luciferase reporter, luminescence, 24 h | Potency, µM (top dose mostly 92.2 µM), for inactives: top-dose activity change, positive = activation, hits mostly activators | 320,000 tested, 0.063% active | AID 504706; also: % of control where 0% means no effect; nearly all actives have a fitted effect of over 45% in size
#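 H1299 (p53-null), stable ts p53-A138V + BP100-Luc; 1000 cells/well, Opti-MEM/10% FBS; cpd 4 pt, 1:5; 24 h, 37 deg C, 5% CO2; detection reagent 10 min RT; luminescence.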
# Tb PFK inh-1 – inhibitors of T. brucei phosphofructokinase; O15648; T. brucei PFK, ADP-Glo luminescence; Potency, µM (doses to about 57.5 µM), for inactives: at the top dose activity, negative = inhibition, most hits filed as inhibitors; 330,000 tested, 0.17% active;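 also: 0% = uninhibited 1x PFK enzyme wells and -100% = no-enzyme wells; nearly all actives have a fitted effect of over 60% in size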
#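 Activity is normalized to no-enzyme wells (full inhibition) and 1.25 nM enzyme wells (no inhibition). Reaction: 0.5 mM F6P, 0.1 mM ATP, 45 min RT, ADP-Glo luminescence; concentration-response curves fitted and classed by quality.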
# ERG Ets-DNA blk – blocks human ERG Ets domain binding to DNA; P11308; fluorescence polarization, His-ERG Ets domain / labelled DNA; Potency, µM (highest dose often 76.9 µM), for inactives: top-dose FP activity, negative = inhibition, most hits filed as inhibitors; 370,000 tested, 0.028% active; active = well fitted inhibition curve with a large enough effect in the polarisation, with a control signal flat; inconclusive = small, poorly fitted or top-dose-only effect, or effect the other way, or a change in a side signal; inactive = no such curve, though single readings can be large or run the other way; the % refers to the polarisation;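 also: polarization taken with two DNA probes labelled with fluorescein and Texas red; % of control where 0% means no effect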
# Target sequence (P11308 whole entry, looked up, the tested form may be a part): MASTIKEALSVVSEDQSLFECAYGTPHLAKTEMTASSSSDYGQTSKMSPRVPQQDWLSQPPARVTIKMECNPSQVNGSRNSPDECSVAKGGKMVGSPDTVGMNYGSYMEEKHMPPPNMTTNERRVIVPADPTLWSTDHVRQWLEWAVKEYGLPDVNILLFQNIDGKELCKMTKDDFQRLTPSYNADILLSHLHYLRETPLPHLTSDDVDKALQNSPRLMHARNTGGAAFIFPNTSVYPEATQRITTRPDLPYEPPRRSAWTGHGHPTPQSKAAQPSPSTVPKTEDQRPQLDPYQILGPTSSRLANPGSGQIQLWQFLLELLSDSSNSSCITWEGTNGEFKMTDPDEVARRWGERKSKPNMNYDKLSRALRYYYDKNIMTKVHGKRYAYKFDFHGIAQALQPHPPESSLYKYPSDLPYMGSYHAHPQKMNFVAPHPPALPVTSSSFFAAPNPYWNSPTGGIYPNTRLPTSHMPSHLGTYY
#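 His-tagged ERG Ets domain (1 uM in the protein solution; 300mM KCl, 50mM Tris-HCl, 1mM EDTA, 1mM DTT, pH 7.5) received compound, then a probe mix of 5 nM fluorescein-DNA and 100nM Texas-615-DNA. Fluorescence polarization was read for both dyes.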
# AT treatment – potential ataxia-telangiectasia treatment; 320,000 tested, 0.19% active; AID 485349; F2112 A-T fibroblasts, KAP-1 phosphorylation AlphaLISA; neocarzinostatin DNA damage 30 min before lysis; Potency, µM (highest dose often 57.5 µM), for the others: top-dose activation, actives largely listed as activators; also: % of control where 0% means no effect; nearly all actives have a fitted effect of over 45% in size
#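 ATM-like activity read as KAP-1 phosphorylation via AlphaLISA donor/acceptor antibody pairs after lysis and 6 hr at 25C. Cells were ATM-null patient fibroblasts (F2112, hTERT), dosed 60 min, then exposed to the DSB inducer NCS for 30 min.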
# TbPFK ATP – inhibits T. brucei PFK measured by ATP depletion; shares compounds with Tb PFK inh-1; Tb PFK enzyme, ATP depletion, Kinase-Glo Plus luminescence; 1,100 tested, 47% active; Potency, µM (series often up to 57.5 µM), without a hit: at the highest dose inhibition; calls by dose curve; also: nearly all actives have a fitted effect of over 60% in size
# Tb PFK inh-2 – T. brucei PFK enzyme inhibition, hit validation | shares compounds with Tb PFK inh-1 | purified T. brucei PFK, ADP-Glo luminescence, 45 min | Potency, µM (doses to about 57.5 µM), for inactives: at the top dose activity change, negative = inhibition, hits mostly inhibitors | 1,100 tested, 41% active | AID 504637;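 also: plate controls were full PFK enzyme control for no effect and no enzyme control for full effect; nearly all actives have a fitted effect of over 60% in size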
# * = called active by the depositor; ? = inconclusive; · = no result given; [ ] = another dose, or the depositor's remark. Unless noted, calls follow the shape of the dose curve; as a rule, active = well fitted curve in the direction sought with a large enough effect; inconclusive = small, poorly fitted or top-dose-only effect, or another doubt; inactive = no such curve, though single readings can be large; an effect the other way counts as inactive or inconclusive. Potency is read from the fitted curve at half-maximal effect.
SMILES,S-ASM inh,KAT2A inh,p53 reactivation,Tb PFK inh-1,ERG Ets-DNA blk,AT treatment,TbPFK ATP,Tb PFK inh-2
CC(C)C1C(=O)O[C@@H]2CCN3CC=C(COC(=O)[C@](C)(O)[C@]1(C)O)[C@H]23 (some centres not stated),·,-4%,·,·,·,·,·,·
CCC[C@@H]1CC2=CC(=O)CC[C@]2(C)[C@@H]2CC[C@@]3(C)[C@H](CC[C@]3(O)CCC(=O)O)[C@H]12,·,-9%,·,·,·,·,·,·
CCc1nnc(NS(=O)(=O)c2ccc(NC(=O)COc3ccc(Cl)c(C)c3)cc2)s1,1%,-3%,-4%,5.4µM*,1%,6%,2.4µM*,7.6µM*
O=C1CC2OCC=C3CN4CC[C@]56c7ccccc7N1C5C2[C@H]3C[C@H]46 (some centres not stated),·,-7%,·,·,·,·,·,·
O=[N+]([O-])c1ccc(C(c2ccc([N+](=O)[O-])cc2)c2ccc([N+](=O)[O-])cc2)cc1,-13%,·,·,·,0%,·,·,·
COC1C(O)C(C)O[C@@H](OC2CC[C@@]3(C)C4CC[C@]5(C)C(C6=CC(=O)OC6)CC[C@@]5(O)C4CC[C@@H]3C2)C1O (some centres not stated),·,3%,·,·,·,·,·,·
COc1cc2ccc(=O)oc2c2ccoc12,29%,-6%,-7%,-6%,2%,6%,·,·
N=C1/C(=C\c2ccc(OC(=O)c3ccccc3Cl)cc2)C(=O)N=C2SC(N3CCOCC3)=NN12,-12%,?,10%,8%,16%,0%,·,·
O=C(Nc1ccc(Cl)c([N+](=O)[O-])c1)c1ccncc1,-3%,-2%,-3%,?,1%,-4%,?,?
CN1C(=O)[C@]23CC4=CC=C[C@H](O)[C@H]4N2C(=O)[C@@]1(CO)SS3,·,-12%,·,·,·,·,·,·
Cc1ccc(C)c(OCCCC(=O)Nc2ccc(N3CCOCC3)cc2)c1,·,-3%,4%,?,·,-2%,16%,-5%
CC[C@@H]1CN2CCc3cc(OC)c(OC)cc3[C@H]2C[C@@H]1C[C@@H]1NCCc2cc(O)c(OC)cc21,·,9%[21.4 µM],·,·,·,·,·,·
O=S1(=O)CCOC(CO)CN1Cc1ccc(Cl)c(Cl)c1 (configuration not stated),3%,-3%,-9%,?,0%,3%,?,?
CN(C(=O)c1cccc(N2C(=O)C3C4C=CC(C4)C3C2=O)c1)C1CCCCC1 (configuration not stated),-2%,-6%,14%,3%,?,7%,·,·
C[C@@H](N)[C@@H](O)c1ccc(O)c(O)c1,·,2%,·,·,·,·,·,·
Oc1cc2c(cc1O)C1c3ccc(O)c(O)c3OCC1(O)C2 (configuration not stated),-3%,?,5%,?,-6%,-38%,?,0.85µM*
CCC/C=C/C=C/C(=O)OC1/C(=C/C(=O)OC)CC2CC(C(C)O)OC(=O)CC(O)CC3CC(OC(C)=O)C(C)(C)C(O)(CC4C/C(=C/C(=O)OC)CC(/C=C\C(C)(C)C1(O)O2)O4)O3 (configuration not stated),·,-17%,·,·,·,·,·,·
O=C(O)C1CCCCC1C(=O)Nc1cccc(Br)c1 (configuration not stated),3%,?,11%,17µM*,-15%,7%,12µM*,27µM*
CC(=O)O.CC(=O)O.[Cd],·,-2%,·,·,·,·,·,·
O=C(N/N=C\c1ccc[nH]1)C1COc2ccccc2O1 (configuration not stated),7%,-10%,-1%,24µM*,-5%,2%,9.5µM*,19µM*
C[C@]12CC[C@H]3[C@@H](C[C@H](F)C4=CC(=O)CC[C@@]43C)[C@@H]1CC[C@@H]2O,·,-10%,·,·,·,·,·,·
Cc1cccc(NCc2ccc([N+](=O)[O-])s2)c1,-1%,-5%,·,?,2%,-3%,21µM*,?
COc1ccc(C(=O)CCNc2ccc(F)cc2)cc1,3%,31%,15%,-2%,18%,32%,·,·
CCN(CC)C(=O)N[C@H]1C=C2c3cccc4[nH]cc(c34)C[C@@H]2N(C)C1,·,-4%[21.4 µM],·,·,·,·,·,·
O=C(NCc1ccccc1)Oc1cccc(Cl)c1,1%,-2%,?,-14%,-1%,-3%,·,·
SMILES,S-ASM inh,KAT2A inh,p53 reactivation,Tb PFK inh-1,ERG Ets-DNA blk,AT treatment,TbPFK ATP,Tb PFK inh-2
O=C(O)CCC(CP(=O)(O)O)C(=O)O (configuration not stated),·,0%,·,·,·,·,·,·
C=C(C)C(=O)Nc1cccc(C2=NOC3(C2)C[C@@H](C(N)=O)N(C(=O)/C=C/C=C/C)C3)c1 (some centres not stated),-1%,-14%,5%,3.8µM*,-12%,-10%,0.13µM*,0.19µM*
O=C(COc1ccc(Cl)cc1)Nc1ccc(Cl)cc1C(=O)c1ccccc1,·,-1%,·,·,-2%,·,·,·
CC(=O)OCOCC(=O)OCO[P+](=O)C(OCOC(C)=O)c1cc([N+](=O)[O-])ccc1Oc1ccc(Br)cc1 (configuration not stated),·,-12%,·,·,·,·,·,·
Cc1cc(C)c2c(=O)n(CC(=O)Nc3ccc(Cl)cc3)sc2n1,-7%,?,-13%,8.5µM*,-3%,-8%,?,3.8µM*
CC(=O)Nc1cc([As](=O)(O)O)ccc1O,-10%,1%,0%,?,-4%,-17%,?,?
C[C@@H](COc1ccccc1)N(CCCl)Cc1ccccc1,·,-5%[21.4 µM],·,·,·,·,·,·
Cc1cc(NS(=O)(=O)c2ccc(NC(=S)NCc3ccccc3)cc2)no1,-1%,10%,0%,19µM*,4%,2%,24µM*,?
Clc1ccc(COn2ccnc2)cc1Cl,-1%,-7%,-4%,?,14%,-1%,·,·
CC(C)N(CCC(=O)c1ccc2ccccc2c1)Cc1ccccc1,-10%,?,-19%,?,-8%,?,30µM*,?
O=C(O)c1nn(Cc2ccc(Cl)c(Cl)c2)c2ccccc12,·,1%,·,·,·,·,·,·
NCCNc1ccc([N+](=O)[O-])cc1,-13%,-5%,-3%,?,15%,-5%,?,?

# From PubChem
